{"source": "PubChem BioAssay", "note": "Active and inactive are the calls of the source.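 The calls were made as follows: active = mean inhibition above 46.68%, the untreated control wells mean plus 3 SD; inactive = the rest.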", "data": [{"molecular_target": "Nuclear receptor coactivator 1 (Homo sapiens) (UniProt Q15788)", "sequence (Q15788 whole entry, looked up, the tested form may be a part)": "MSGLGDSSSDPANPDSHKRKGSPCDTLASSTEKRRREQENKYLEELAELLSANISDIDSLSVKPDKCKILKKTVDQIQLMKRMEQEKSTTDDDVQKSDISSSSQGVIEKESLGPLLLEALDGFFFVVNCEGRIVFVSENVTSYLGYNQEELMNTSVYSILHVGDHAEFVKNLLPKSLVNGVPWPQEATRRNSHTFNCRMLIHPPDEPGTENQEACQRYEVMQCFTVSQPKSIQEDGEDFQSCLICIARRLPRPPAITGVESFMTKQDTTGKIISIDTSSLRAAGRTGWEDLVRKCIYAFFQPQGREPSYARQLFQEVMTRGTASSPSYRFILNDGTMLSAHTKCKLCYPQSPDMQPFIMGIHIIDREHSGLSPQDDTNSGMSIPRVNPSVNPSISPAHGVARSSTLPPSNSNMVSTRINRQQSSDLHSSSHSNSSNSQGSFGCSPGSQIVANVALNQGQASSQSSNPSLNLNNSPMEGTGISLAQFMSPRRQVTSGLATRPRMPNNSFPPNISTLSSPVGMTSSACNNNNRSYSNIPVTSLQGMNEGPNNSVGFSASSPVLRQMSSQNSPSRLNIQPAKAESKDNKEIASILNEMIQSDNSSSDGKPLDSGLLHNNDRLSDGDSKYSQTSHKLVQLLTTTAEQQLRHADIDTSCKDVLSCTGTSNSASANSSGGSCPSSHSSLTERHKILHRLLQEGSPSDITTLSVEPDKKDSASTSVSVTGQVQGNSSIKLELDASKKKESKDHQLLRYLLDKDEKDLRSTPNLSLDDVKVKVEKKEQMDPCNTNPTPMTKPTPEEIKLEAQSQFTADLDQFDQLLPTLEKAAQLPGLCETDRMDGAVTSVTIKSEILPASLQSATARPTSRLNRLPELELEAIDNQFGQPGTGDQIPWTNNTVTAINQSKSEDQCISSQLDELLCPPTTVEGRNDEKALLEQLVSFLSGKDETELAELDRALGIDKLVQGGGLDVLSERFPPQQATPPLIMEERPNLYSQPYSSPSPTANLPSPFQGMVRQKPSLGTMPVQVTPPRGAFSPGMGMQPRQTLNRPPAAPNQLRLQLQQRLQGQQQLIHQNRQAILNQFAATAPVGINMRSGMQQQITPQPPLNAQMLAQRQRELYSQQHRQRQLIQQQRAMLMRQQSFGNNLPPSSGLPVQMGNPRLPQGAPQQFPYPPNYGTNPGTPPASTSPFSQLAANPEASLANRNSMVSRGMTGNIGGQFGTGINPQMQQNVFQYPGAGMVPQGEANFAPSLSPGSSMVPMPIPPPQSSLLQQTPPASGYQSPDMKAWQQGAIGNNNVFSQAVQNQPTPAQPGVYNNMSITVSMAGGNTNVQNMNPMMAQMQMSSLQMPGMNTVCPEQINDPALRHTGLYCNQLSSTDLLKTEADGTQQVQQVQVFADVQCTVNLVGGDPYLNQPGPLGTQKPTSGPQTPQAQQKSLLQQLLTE", "experiment": "NCOA1 GAL4-fusion reporter inhibition – cell-based, luminescence, quadruplicate, confirmation (AID 588820);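 also: 0% = DMSO wells and 100% = gossypol 36 µM treated wells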", "conditions": "HEK293 GAL4-SRC1 luciferase reporter, at 3.6 µM, stronger effect = higher value", "values": [{"smiles": "Cc1ccc(CNc2ncnc3ccc(-c4ccoc4C)cc23)o1", "inhibition": "62% (active)"}, {"smiles": "O=C(Nc1c2ccccc2nc2ccccc12)C(Cl)(Cl)Cl", "inhibition": "-35% (inactive)"}, {"smiles": "O=[N+]([O-])c1ccc(O)c(/C=N/Nc2ccccn2)c1", "inhibition": "60.6% (active)"}, {"smiles": "COc1ccc(-c2csc(NC(=O)C3CCN(c4ncnc5sc(C)c(C)c45)CC3)n2)cc1OC", "inhibition": "23.8% (inactive)"}, {"smiles": "CN(C)CCCN1C(=O)c2cccc3c([N+](=O)[O-])ccc(c23)C1=O", "inhibition": "-9.62% (inactive)"}, {"smiles": "Cc1cc(C(=O)COC(=O)c2cccc(NS(C)(=O)=O)c2)c(C)n1CC1CCCO1", "note": "(stereo not given)", "inhibition": "-46.9% (inactive)"}, {"smiles": "O=C(NN=C(c1ccccc1)c1ccccn1)c1ccccc1", "inhibition": "36.7% (inactive)"}, {"smiles": "Cc1ccc(NC(=O)c2cc3ccccc3oc2=O)cc1S(=O)(=O)N(C)C", "inhibition": "67% (active)"}, {"smiles": "O=c1[nH]c(=S)ccn1C1OC(CO)C(O)C1O", "note": "(stereo not given)", "inhibition": "-11.9% (inactive)"}, {"smiles": "Cc1nn(Cc2ccc(Cl)cc2)c(C)c1NC(=O)c1cc(-c2ccc3c(c2)OCO3)on1", "inhibition": "29.5% (inactive)"}, {"smiles": "Cc1cccc(CNc2ncnc3ccc(-c4ccoc4)cc23)c1", "inhibition": "45.1% (inactive)"}, {"smiles": "CC(=O)NS(=O)(=O)c1ccc(NC(=O)/C=C/c2cn(-c3ccccc3)nc2-c2ccccc2)cc1", "inhibition": "1.36% (inactive)"}, {"smiles": "CCSCCc1nnc(NC(=O)Nc2cccc(C(F)(F)F)c2)s1", "inhibition": "45.9% (inactive)"}, {"smiles": "CCN(CC)CCNC(=O)c1ccc2c(c1NCCO)C(=O)c1ccccc1C2=O", "inhibition": "-19.2% (inactive)"}, {"smiles": "COc1ccc(-c2c[n+]3c(n2-c2ccccc2)CCCCC3)cc1", "inhibition": "17.3% (inactive)"}]}]}
